Consider 21 compounds from PubChem BioAssay (NCI).

Assay [1] can be described thus: NCI Yeast Anticancer Drug Screen. Data for the rad50 strain (AID 155).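 Also: 0% = growth of vehicle-only cultures of the same strain.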 The following applies: S. cerevisiae rad50 strain growth inhibition, stronger effect = higher value; at 50.0 µM unless noted. The method in brief:
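Readout: growth inhibition relative to vehicle-treated cultures. Compound exposure was carried out in a genetically defined yeast strain deficient in DNA damage repair.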

Assay [2] in a line: NCI Yeast Anticancer Drug Screen. Data for the mec2-1 strain (AID 157). The following applies: S. cerevisiae mec2-1 strain, stronger effect = higher value; at 50.0 µM unless noted. The method in brief: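 Growth inhibition is read against vehicle-treated controls after compound exposure of the mec2-1 yeast strain, which is defective in DNA damage repair or cell cycle control.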
Assay [3] is described as follows: NCI Yeast Anticancer Drug Screen. Data for the sgs1 mgt1 strain (AID 161).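 Also: 0% = growth of cultures given vehicle only.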 The following applies: S. cerevisiae sgs1 mgt1 strain, stronger effect = higher value; at 50.0 µM unless noted. The method in brief: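 Compounds are added to genetically altered yeast, and growth is compared with cultures given vehicle alone to give percent inhibition.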
The nature of assay [4]: NCI Yeast Anticancer Drug Screen. Data for the cln2 rad14 strain (AID 165).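 Also: 0% = growth equal to vehicle treated cultures.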 As to conditions: S. cerevisiae cln2 rad14 strain, stronger effect = higher value; at 50.0 µM unless noted. The method in brief: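 Growth inhibition, relative to vehicle-treated controls, is the read-out. The test organism is a yeast strain with defined genetic alterations, cln2 rad14.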
The nature of assay [5]: NCI Yeast Anticancer Drug Screen. Data for the bub3 strain (AID 167). The following applies: S. cerevisiae bub3 mutant strain, stronger effect = higher value; at 50.0 µM unless noted. A digest of the protocol:
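Readout: yeast growth inhibition, expressed relative to vehicle-only wells. The test organism is a mutant strain from a panel with lesions in DNA repair or checkpoint genes.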

Assay [6] in a line: NCI Yeast Anticancer Drug Screen. Data for the mlh1 rad18 strain (AID 175). The following applies: S. cerevisiae mlh1 rad18 strain growth inhibition, stronger effect = higher value; at 50.0 µM unless noted. A digest of the protocol: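 Cells of a genetically altered yeast strain, deficient in DNA damage repair, were treated with compound. Their growth was then compared with that of vehicle-treated cultures to give inhibition.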

Compounds without any hit were thinned out: in the full panel of roughly 79,000, 15% have a hit. Values without a mark were called inactive. Activity calls are given as the source filed them. Rule as the data show it: active = growth inhibition above about 70%; inactive = the rest.

For `CCN(CC)c1ccc(C(c2ccc(N(CC)CC)cc2Cl)c2cccc3ccccc23)c(Cl)c1`, the growth inhibition was 24.8% in assay [1]; 19.8% in assay [2]; 30.3% in assay [3]; 36.2% in assay [4]; 22.4% in assay [5]; 7.85% in assay [6].

As to `Cn1c(=O)c(C(=O)Nc2nc(C34CC5CC(CC(C5)C3)C4)cs2)c(O)c2ccccc21`, the growth inhibition in assay [1] was -27.8%; in assay [2], -28.6%; in assay [3] it was -5.7%; in assay [4], 11.1%; in assay [5], -10%; in assay [6], -30.6%.

For the compound `Cn1ccn(C2CCCCC2)c1=O`, the growth inhibition in assay [1] was 3.35%; in assay [2], 5.1%; in assay [3], -0.25%; in assay [4] it was -12.3%; in assay [5] it was 35%; in assay [6], 7.95%.

Regarding `Cc1cc(Cl)c(OCC(=O)O)cc1C`, the growth inhibition in assay [1] was -8.2%; in assay [2], -9.45%; in assay [3] it was -9.25%; in assay [4], -8.3%; in assay [5], -14.6%; in assay [6], -1.9%.

For `CCOC(=O)c1c[nH]c2c(Cl)c(Cl)ccc2c1=O`, the growth inhibition in assay [1] was -4.65%; in assay [2] it was -19.1%; in assay [3], -1.1%; in assay [4], 12.9%; in assay [5], 9.25%; in assay [6], -6.95%.

For the compound `COC(=O)[C@@H]1O[C@H]1c1ccccn1`, the growth inhibition is 7.9% in assay [1]; 1.1% in assay [2]; -7.95% in assay [3]; -5.75% in assay [4]; 8.95% in assay [5]; 0.1% in assay [6].

`Cc1ccc2nc(C=Nc3ccccc3Cl)cc(C)c2c1`: the growth inhibition in assay [1] is -7.4%; in assay [2], -5.85%; in assay [3], -9.3%; in assay [4], 17.8%; in assay [5], -4.45%; in assay [6], 3.2%.

As to `CCOC(=O)N1CCc2cc(OC)c(OC)cc2C1Cc1ccc(OC)c(OC)c1` (stereo unspecified), the growth inhibition in assay [1] was -2.2%; in assay [2], -8.75%; in assay [3] it was -7.7%; in assay [4], 12%; in assay [5], 1.95%; in assay [6], -5.5%.

`Nc1n[n+](-c2cccc([N+](=O)[O-])c2)no1`: the growth inhibition was 32.4% in assay [1]; 16.4% in assay [2]; 69.5% in assay [3]; 5.3% in assay [4]; 81.4% (active) in assay [5]; 32.5% in assay [6].

On to `Nc1nc(=S)[nH]c(=S)[nH]1`, for which the growth inhibition is 22.9% in assay [1]; 19.4% in assay [2]; 10.9% in assay [3]; 2.7% in assay [4]; 17.2% in assay [5]; -4.45% in assay [6].

For `COc1ccc2c(c1OC(C)=O)-c1cc(OC(C)=O)cc3c1C(C2)N(C(=O)CBr)CC3` (stereo unspecified), the growth inhibition is 62% in assay [1]; 54.2% in assay [2]; 70.2% (active) in assay [3]; 36% in assay [4]; 20.5% in assay [5]; 59.4% in assay [6].

Take `O=c1c(-c2ccccc2)c[nH]c2ccccc12`: the growth inhibition was 26.7% in assay [1]; 16.6% in assay [2]; 20.9% in assay [3]; 8.45% in assay [4]; -10.9% in assay [5]; 44.5% in assay [6].

Consider `O=C1CCCN(c2ccccc2)N1`, for which the growth inhibition in assay [1] was 24.4%; in assay [2] it was 24.6%; in assay [3], 3.3%; in assay [4], 5.1%; in assay [5] it was 31.9%; in assay [6], -3.8%.

As to `COc1cc([N+](=O)[O-])c(S(=O)(=O)O)cc1NS(=O)(=O)c1ccc(C)cc1`, the growth inhibition was 7.8% in assay [1]; 16.6% in assay [2]; 22% in assay [3]; 3.95% in assay [4]; 1.4% in assay [5]; 10.2% in assay [6].

For the compound `COC(=O)c1[nH]c(=O)c2ccc([N+](=O)[O-])cc2c1O`, the growth inhibition was -15.7% in assay [1]; 0.15% in assay [2]; -14.9% in assay [3]; 16.1% in assay [4]; -6.05% in assay [5]; -0.4% in assay [6].

As to `CC(Cl)S(=O)(=O)c1ccccc1` (stereo unspecified), the growth inhibition in assay [1] is 7.45%; in assay [2], -4.05%; in assay [3] it was -17.9%; in assay [4] it was -42.5%; in assay [5] it was 8.35%; in assay [6], -14.3%.

As for `COc1cccc(C2c3cc4c(cc3OC(C)(O)C2C)OCO4)c1O` (stereo unspecified), the growth inhibition is -4.7% in assay [1]; -3.75% in assay [2]; -0.25% in assay [3]; -24.8% in assay [4]; 1.65% in assay [5]; -9.9% in assay [6].

Consider `O=C(NCCCOC(=O)CCCCCCCCC(=O)OCCCNC(=O)NC(=O)c1c[nH]c(=O)[nH]c1=O)NC(=O)c1c[nH]c(=O)[nH]c1=O`, for which the growth inhibition in assay [1] is -11.5%; in assay [2], -18.6%; in assay [3], -7.85%; in assay [4] it was 8.3%; in assay [5] it was 6.05%; in assay [6] it was -14.9%.

Regarding `O=C(Oc1ccc(Cl)cc1)c1ccc([N+](=O)[O-])cc1`, the growth inhibition in assay [1] was 12.2%; in assay [2], 26.1%; in assay [3], 9.9%; in assay [4] it was 2.7%; in assay [5] it was 8.65%; in assay [6], 0.2%.

Turning to `O=C(O)[C@H](Cc1ccccc1)N1C(=O)N[C@@H](Cc2ccccc2)C1=O`, the growth inhibition was -21.6% in assay [1]; -1.7% in assay [2]; 4.75% in assay [3]; 2.35% in assay [4]; 3.6% in assay [5]; -2.7% in assay [6].

Take `O=C(O)C1CC(=O)N(Cc2ccccc2)C1` (stereo unspecified): the growth inhibition in assay [1] was 32.8%; in assay [2], 33.3%; in assay [3], 34.6%; in assay [4], 6.45%; in assay [5], 26.7%; in assay [6], 34%.
